The values below come from PubChem BioAssay (NCATS).

A short description of experiment [1]: P-glycoprotein substrates identified in KB-3-1 adenocarcinoma cell line, qHTS therapeutic library screen (AID 1346986). Note: nearly all actives have a fitted effect of over 60% in size.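 Note: potency is the fitted concentration of half-maximal effect; potency is for cytotoxicity meaning loss of cell viability.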 The gist of the method: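 Counter-screen: cherry-picked hits retested in the KB pair and in HEK-293 pcDNA/MDR-19 cells ± tariquidar. Primary screen used 72 h CellTiter-Glo viability in KB-3-1 and KB-8-5-11.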
(Quantitative high-throughput screening tests each substance at several concentrations.)

Experiment [2] is described as follows: P-glycoprotein substrates identified in KB-8-5-11 adenocarcinoma cell line, qHTS therapeutic library screen (AID 1346987). Note: nearly all actives have a fitted effect of over 65% in size. The gist of the method:
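P-gp-mediated resistance screen: KB-8-5-11 cells treated 72 h with compounds in dose-response. CellTiter-Glo viability.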

Experiment [3] is described as follows: qHTS of pediatric cancer cell lines to identify multiple opportunities for drug repurposing: Primary screen for TC32 cells (AID 1347089). Note: nearly all actives have a fitted effect of over 60% in size. The gist of the method: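 In the primary qHTS, MIPE compounds were tested at 11 concentrations (0.78 nM to 46 µM) and NPC compounds at 8 (0.59 nM to 46 µM) on TC32 cells for 48 h. CellTiter-Glo luminescence gave viability.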

The nature of experiment [4]: qHTS of pediatric cancer cell lines to identify multiple opportunities for drug repurposing: Primary screen for DAOY cells (AID 1347090). Note: nearly all actives have a fitted effect of over 55% in size. Note: potency is the fitted concentration of half-maximal effect. The method, boiled down: (§1)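 Cell viability, CellTiter-Glo luminescence; 500-1,000 cells/well, 8- or 11-point titration, 48 h compound exposure at 37 degrees C, 5% CO2. Controls: DMSO neutral, bortezomib 2.3 µM final as positive.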
Experiment [5] is described as follows: qHTS of pediatric cancer cell lines to identify multiple opportunities for drug repurposing: Primary screen for SJ-GBM2 cells (AID 1347091). Note: potency is the fitted concentration of half-maximal effect. The gist of the method:
as §1

A short description of experiment [6]: qHTS of pediatric cancer cell lines to identify multiple opportunities for drug repurposing: Primary screen for BT-37 cells (AID 1347094). Note: potency is the fitted concentration of half-maximal effect. The method, boiled down: (§2)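 Quantitative HTS format: each compound titrated (MIPE 11 points from 0.78 nM, NPC 8 points from 0.59 nM) onto cells plated 5 hours earlier. After 48 h at 37 degrees C, CellTiter-Glo luminescence was recorded.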

A short description of experiment [7]: qHTS of pediatric cancer cell lines to identify multiple opportunities for drug repurposing: Primary screen for NB-EBc1 cells (AID 1347095). Note: potency is the fitted concentration of half-maximal effect. The gist of the method: as §2
Experiment [8] is described as follows: qHTS of pediatric cancer cell lines to identify multiple opportunities for drug repurposing: Primary screen for U-2 OS cells (AID 1347096). Note: nearly all actives have a fitted effect of over 50% in size. The gist of the method:
(§3)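 Cells (500-1,000/well) rested 5 h, then received compounds for 48 h; metabolically active cells were measured by CellTiter-Glo luminescence. Final concentrations spanned up to 46 µM (MIPE, 11-point) or 0.59 nM-46 µM (NPC, 8-point) in primary screens, 11-point in follow-ups.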

A short description of experiment [9]: NS1 protein of Zika virus - qHTS assay to identify small molecule inhibitors in human HEK 293 cells (AID 1347053). Note: series mostly up to about 46 µM; nearly all actives have a fitted effect of over 55% in size. The gist of the method: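 HEK 293 cells, seeded 20 h at 37 C, were pretreated with compound 1 h, then infected with ZIKV MR766 (MOI = 0.5) for 24 h. NS1 was read by TR-FRET with two anti-NS1 antibodies, normalized to uninfected and infected wells.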

Experiment [10] is described as follows: qHTS of pediatric cancer cell lines to identify multiple opportunities for drug repurposing: Primary screen for SK-N-MC cells (AID 1347093). Note: potency is the fitted concentration of half-maximal effect. The gist of the method: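 Metabolically active cells were quantified by ATP-dependent luminescence (CellTiter-Glo, 15 min at room temperature) following 48 h treatment. Cells had been plated at 500-1,000 per well and settled for 5 h beforehand.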

Experiment [11] in a line: qHTS of pediatric cancer cell lines to identify multiple opportunities for drug repurposing: Primary screen for SK-N-SH cells (AID 1347098). Note: nearly all actives have a fitted effect of over 65% in size. Note: potency is the fitted concentration of half-maximal effect. The method, boiled down: as §3
A short description of experiment [12]: qHTS of pediatric cancer cell lines to identify multiple opportunities for drug repurposing: Primary screen for Saos-2 cells (AID 1347097). Note: nearly all actives have a fitted effect of over 40% in size. Note: potency is the fitted concentration of half-maximal effect. The gist of the method: as §2
Experiment [13] can be described thus: qHTS of pediatric cancer cell lines to identify multiple opportunities for drug repurposing: Primary screen for A673 cells (AID 1347092). Note: nearly all actives have a fitted effect of over 45% in size. Note: potency is the fitted concentration of half-maximal effect. The method, boiled down: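 48 h compound exposure, A673, 500-1,000 cells/well, 37 degrees C/5% CO2. MIPE: 11-point, 0.78 nM-46 µM; NPC: 8-point, 0.59 nM-46 µM (final). Readout CellTiter-Glo luminescence after 15 min RT.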

Experiment [14] in a line: Natriuretic polypeptide receptor (hNpr1) antagonism - Pilot counterscreen GloSensor control cell line (AID 1347045; calls by dose curve; note: series mostly up to about 38 µM). The method, boiled down:
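This counterscreen uses HEK293 cells expressing the GIP/pGS-40F cGMP biosensor. Compound-treated cells are challenged with 50 uM sodium nitroprusside, and the luciferase signal is compared before and after stimulation.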
In general terms: A counterscreen serves to expose hits that act by an unwanted route or on another target.

Experiment [15] deals with Atrial natriuretic peptide receptor 2 (Homo sapiens) (UniProt P20594). Kind of experiment: Natriuretic polypeptide receptor (hNpr2) antagonism - Pilot subtype selectivity assay (AID 1347050; calls by dose curve). The gist of the method:
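Pilot selectivity screen against hNpr2: HEK293 cGMP-sensor cells are treated with LOPAC1280 compounds, then with hNppC peptide at 1 nM final. The cGMP-driven luminescence change over 20 min at room temperature is the read-out.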

The target in experiment [16] is T1, Tyrosine-protein phosphatase non-receptor type substrate 1 (Homo sapiens) + Leukocyte surface antigen CD47 (Homo sapiens) (UniProt P78324+Q08722). Kind of experiment: CD47-SIRPalpha protein protein interaction - LANCE assay qHTS validation (AID 1347057; active = well fitted curve in the direction sought with a large enough effect in the signal ratio, with a control signal flat, not every such curve was filed as active; the % refers to the signal ratio; note: series mostly up to about 38 µM). The method, boiled down: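 First, His-tagged CD47 and Eu-labelled anti-His antibody met the compound for 30 min; next, site-specifically biotinylated SIRPalpha was added for 30 min; finally streptavidin-APC was added before reading the TR-FRET ratio.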

In experiment [17] the target is T1, Tyrosine-protein phosphatase non-receptor type substrate 1 (Homo sapiens) + Leukocyte surface antigen CD47 (Homo sapiens). Kind of experiment: CD47-SIRPalpha protein protein interaction - HTRF assay qHTS validation (AID 1347058; active = well fitted curve in the direction sought with a large enough effect in the signal ratio, not every such curve was filed as active; the % refers to the signal ratio;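 note: recombinant soluble extracellular CD47 with His tag and biotinylated SIRPalpha domains; series mostly up to about 38 µM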). The gist of the method:
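TR-FRET read (Ch1/Ch2 ratio) of soluble extracellular CD47 and Avi-biotinylated SIRPalpha domains in PBS pH 7.4 with 0.05% IGEPAL; 7-point compound titration. Sequential 30 min room-temperature steps; non-biotinylated SIRPalpha as control inhibitor.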
For orientation: Time-resolved FRET reads energy transfer from a long-lived donor to a nearby acceptor.

Experiment [18] shares this target. Kind of experiment: CD47-SIRPalpha protein protein interaction - Alpha assay qHTS validation (AID 1347059).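 Note: bead proximity luminescence from CD47 binding SIRPalpha after compound preincubation with SIRPalpha.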 The gist of the method: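 Binding is measured by AlphaScreen proximity: Ni-NTA acceptor beads capture His-CD47, streptavidin donor beads capture biotin-SIRPalpha. Each of three additions (SIRPalpha with compound, CD47, beads) incubates 30 min at room temperature protected from light.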

Experiment [19] deals with Parathyroid hormone/parathyroid hormone-related peptide receptor (Homo sapiens) (UniProt Q03431). Kind of experiment: qHTS for PTHR1 Agonists: Optimization Screen against the NCGC LOPAC library (AID 1347079).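 Note: GloSensor cAMP luminescence in HEK-293 GP2 cells expressing human PTHR1 with IBMX.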 The method, boiled down: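 Compounds were tested across a qHTS titration. PTHR1-expressing GP2 cells report cAMP rises via GloSensor luminescence after 1 hr compound exposure at 37C with IBMX present.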

A short description of experiment [20]: qHTS of pediatric cancer cell lines to identify multiple opportunities for drug repurposing: Primary screen for NB1643 cells (AID 1347099). Note: nearly all actives have a fitted effect of over 50% in size. The method, boiled down: as §2

Records with an inconclusive call do not appear. Activity calls are given as the source filed them. Unless noted, calls come from the whole dose curve; as a rule, active = well fitted curve in the direction sought with a large enough effect; inconclusive = small, poorly fitted or top-dose-only effect, or another doubt; inactive = no such curve, though single readings can be large; an effect the other way counts as inactive or inconclusive.

T1 sequence (P78324 whole entry, looked up): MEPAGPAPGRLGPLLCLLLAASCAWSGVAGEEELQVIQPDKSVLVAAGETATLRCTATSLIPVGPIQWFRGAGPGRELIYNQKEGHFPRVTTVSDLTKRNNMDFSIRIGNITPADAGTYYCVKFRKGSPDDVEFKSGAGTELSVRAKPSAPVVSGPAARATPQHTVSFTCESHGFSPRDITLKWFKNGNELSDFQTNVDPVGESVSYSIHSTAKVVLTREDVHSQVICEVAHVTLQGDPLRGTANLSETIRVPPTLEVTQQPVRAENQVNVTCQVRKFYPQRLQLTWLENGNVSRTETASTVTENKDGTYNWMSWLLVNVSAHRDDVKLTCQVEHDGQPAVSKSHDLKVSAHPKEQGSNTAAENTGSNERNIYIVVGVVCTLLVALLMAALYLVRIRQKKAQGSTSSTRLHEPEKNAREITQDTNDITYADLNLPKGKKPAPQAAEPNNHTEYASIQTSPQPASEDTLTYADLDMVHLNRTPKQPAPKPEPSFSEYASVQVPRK
T1 sequence (Q08722 whole entry, looked up): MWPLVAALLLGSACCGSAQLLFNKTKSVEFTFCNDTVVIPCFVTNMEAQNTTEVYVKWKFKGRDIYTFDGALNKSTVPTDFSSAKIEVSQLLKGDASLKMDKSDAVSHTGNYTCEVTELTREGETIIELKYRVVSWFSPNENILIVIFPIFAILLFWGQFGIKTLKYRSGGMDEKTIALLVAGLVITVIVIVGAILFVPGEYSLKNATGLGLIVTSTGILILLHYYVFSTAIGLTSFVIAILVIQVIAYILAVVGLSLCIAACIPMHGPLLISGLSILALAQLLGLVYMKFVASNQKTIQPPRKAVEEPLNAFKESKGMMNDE
Parathyroid hormone/parathyroid hormone-related peptide receptor (Homo sapiens), sequence (Q03431 whole entry, looked up): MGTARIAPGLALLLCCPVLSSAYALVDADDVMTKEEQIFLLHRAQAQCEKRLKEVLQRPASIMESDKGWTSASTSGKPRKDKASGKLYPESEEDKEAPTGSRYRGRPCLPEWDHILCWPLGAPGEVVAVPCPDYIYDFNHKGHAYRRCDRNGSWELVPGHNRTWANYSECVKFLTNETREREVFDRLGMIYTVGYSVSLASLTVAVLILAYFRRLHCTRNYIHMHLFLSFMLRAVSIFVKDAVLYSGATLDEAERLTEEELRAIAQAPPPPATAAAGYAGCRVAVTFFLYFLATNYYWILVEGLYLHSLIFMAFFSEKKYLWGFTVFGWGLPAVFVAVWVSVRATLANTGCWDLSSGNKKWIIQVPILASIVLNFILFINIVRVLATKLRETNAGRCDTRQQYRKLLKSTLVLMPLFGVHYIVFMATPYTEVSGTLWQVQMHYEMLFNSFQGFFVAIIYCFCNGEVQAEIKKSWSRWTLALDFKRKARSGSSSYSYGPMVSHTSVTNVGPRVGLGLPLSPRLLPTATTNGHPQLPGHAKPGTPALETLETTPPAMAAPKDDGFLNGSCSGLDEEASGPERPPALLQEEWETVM
Atrial natriuretic peptide receptor 2 (Homo sapiens), sequence (P20594 whole entry, looked up): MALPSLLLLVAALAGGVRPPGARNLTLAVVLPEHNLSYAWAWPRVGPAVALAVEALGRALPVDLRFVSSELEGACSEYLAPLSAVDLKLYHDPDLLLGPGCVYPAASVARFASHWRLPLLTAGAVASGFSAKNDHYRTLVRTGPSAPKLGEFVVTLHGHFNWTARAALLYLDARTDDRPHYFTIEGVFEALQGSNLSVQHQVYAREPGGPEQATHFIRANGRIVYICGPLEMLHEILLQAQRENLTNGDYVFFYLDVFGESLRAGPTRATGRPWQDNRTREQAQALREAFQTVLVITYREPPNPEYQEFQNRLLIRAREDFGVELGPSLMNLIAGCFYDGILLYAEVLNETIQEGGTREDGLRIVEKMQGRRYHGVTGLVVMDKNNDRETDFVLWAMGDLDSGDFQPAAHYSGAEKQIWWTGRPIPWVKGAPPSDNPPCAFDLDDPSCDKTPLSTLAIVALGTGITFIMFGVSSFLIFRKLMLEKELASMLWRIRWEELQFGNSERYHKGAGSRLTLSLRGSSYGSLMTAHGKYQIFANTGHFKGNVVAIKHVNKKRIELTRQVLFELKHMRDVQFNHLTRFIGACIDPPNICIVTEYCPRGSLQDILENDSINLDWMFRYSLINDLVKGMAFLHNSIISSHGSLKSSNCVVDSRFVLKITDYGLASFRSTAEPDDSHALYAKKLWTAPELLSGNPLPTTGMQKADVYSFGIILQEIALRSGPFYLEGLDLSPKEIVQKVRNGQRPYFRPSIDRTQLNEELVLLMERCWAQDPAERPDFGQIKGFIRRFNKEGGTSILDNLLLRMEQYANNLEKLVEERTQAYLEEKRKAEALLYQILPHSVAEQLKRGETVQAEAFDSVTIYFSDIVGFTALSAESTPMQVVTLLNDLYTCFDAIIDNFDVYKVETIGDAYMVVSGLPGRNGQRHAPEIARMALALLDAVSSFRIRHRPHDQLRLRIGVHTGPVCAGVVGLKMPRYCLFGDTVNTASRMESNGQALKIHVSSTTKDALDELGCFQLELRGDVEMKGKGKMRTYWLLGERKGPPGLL

Regarding `O=C(Nc1c(Cl)cncc1Cl)c1ccc(OC(F)F)c(OCC2CC2)c1`, the Potency entry in experiment [1], in experiment [2], in experiment [3], in experiment [4], in [5] and in experiment [6] was “inactive” in each case. For the same compound, the Potency entry in experiment [7] and in experiment [8] was “inactive” each time.
With `COc1ccc(-c2coc3cc(O)cc(O)c3c2=O)cc1`, the Potency result in experiment [1], in experiment [2], in experiment [9], in [3], in experiment [4] and in [5] was “inactive” in each case. Besides, the Potency result in experiment [6] and in experiment [7] was “inactive” each time. Moreover, the values for the Potency in [10] and in experiment [11] were 10.5 µM (active) and 24.1 µM (active), respectively.
With `CCOC1OC(=O)C[C@H]1NC(=O)[C@@H]1CCCN1C(=O)[C@@H](NC(=O)c1ccc(N)c(Cl)c1)C(C)(C)C` (some centres not stated), the Potency result in experiment [1], in experiment [2], in experiment [9], in [3] and in experiment [8] was “inactive” in each case. The Potency in experiment [5] was 1.87 µM (active); in [10], 14.8 µM (active); in experiment [7], 8.33 µM (active); in [12] it was 1.18 µM (active).
Consider `CS(=O)c1ccc(-c2nc(-c3ccc(F)cc3)c(-c3ccncc3)[nH]2)cc1` (configuration not stated), for which the Potency result in experiment [1], in experiment [2], in experiment [3], in [4] and in experiment [8] was “inactive” each time. Further, the Potency was 42.9 µM (active) in experiment [5]; 34 µM (active) in experiment [13]; 8.55 µM (active) in experiment [10]; 17.7 µM (active) in experiment [6]; 10.8 µM (active) in experiment [12].
In the case of `CCCCCCCCCCCC1=C(O)C(=O)C=C(O)C1=O`, the Potency result in experiment [1], in [2], in [3] and in experiment [8] was “inactive” in each case. In addition, the Potency in experiment [4] is 0.935 µM (active); in [10] it was 0.0935 µM (active); in [6], 0.0243 µM (active); in [7], 0.469 µM (active); in experiment [12], 0.0372 µM (active).
As to `NC(=O)c1cnc(-c2ccc(C3(N)CCC3)cc2)c(-c2ccccc2)c1`, the Potency in experiment [1] was 16.4 µM (active); in experiment [10], 1.48 µM (active). The Potency result in experiment [2], in experiment [3], in experiment [4], in experiment [6], in experiment [7] and in [8] was “inactive” in each case.
On to `CCN(CC)CCNC(=O)c1ccc(N)cc1`, for which the Potency result in experiment [1], in [2], in [14], in experiment [3], in [5] and in experiment [13] was “inactive” throughout. The Potency result in [10], in [6], in experiment [7], in experiment [8], in [12] and in experiment [11] was “inactive” throughout. Moreover, the Potency result in experiment [20] was “inactive”. Further, the call in experiment [15], in [16], in experiment [17], in experiment [18] and in [19] was inactive.
With `CC(=O)CCCCn1c(=O)c2c(ncn2C)n(C)c1=O`, the Potency entry in experiment [1], in [2], in experiment [9], in [3], in experiment [4] and in experiment [5] was “inactive” in each case. For the same compound, the Potency result in [13], in experiment [10], in [6], in experiment [7], in experiment [8] and in experiment [12] was “inactive” throughout. Besides, the Potency result in [20] was “inactive”. Moreover, the outcome in experiment [15] and in [19] was inactive.
